# ERa coact inh – ERα–SRC-1 coactivator interaction inhibitors, primary screen, biochemical, TR-FRET, ERα LBD, estradiol-bound; Estrogen receptor (Homo sapiens), P03372; TR-FRET ER-alpha LBD / SRC-1 peptide; inhibition, % at 25.6 µM; 86,000 compounds, 1.7% hits; AID 629, 2007; in the data active = inhibition above about 50%;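 also: 0% = receptor plus peptide control and 100% = peptide only without receptor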
# MRP-1 activ – H69AR viability gain despite doxorubicin, primary screen, MRP-1 activator project, H69AR cells, CellTiter-Glo | viability rescue | viability increase, % at 10 µM | 140,000 compounds, 0.61% hits;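 active = viability gain under doxorubicin at or above a set limit, the compound median plus 3 SD, cut at about 4.7% in these data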;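 also: MRP-1 overexpressing cells given doxorubicin 25 µM after compound pretreatment; 18-22 h compound pretreatment then 72 h with doxorubicin before readout; 0% = doxorubicin-only wells and 100% = vehicle-treated cells without doxorubicin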
# Smad3 FoxH1 inh – Smad3/FoxH1 peptide binding inhibitors, primary screen, biochemical, TR-FRET; Mothers against decapentaplegic homolog 3 (Homo sapiens), P84022; TR-FRET Smad3/Dy647-FoxH1 peptide binding, europium anti-His; inhibition, % at 25 µM; 88,000 compounds, 0.29% hits; AID 630, 2007;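 active = compounds that reduce the energy-transfer binding signal between the protein and its labelled peptide by more than half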;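 also: 0% = Smad3 plus labelled peptide maximal FRET and 100% = peptide-only background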
# MRP resist rev – reversal of MRP1-mediated doxorubicin resistance, primary screen, H69AR cells, doxorubicin co-treatment | differential viability (reversal), % at 10 µM | AID 602, 2007 | H69AR cells + 2 uM doxorubicin, CellTiter-Glo, 72 h | 85,000 compounds, 0.04% hits;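 active = viability drop by adding the cancer drug above about 55%, with treated viability meeting a 40% cutoff, limit read from the data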;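 also: viability without doxorubicin minus viability with 2 µM doxorubicin for each compound; larger differential means the compound sensitizes cells more to doxorubicin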
# ERb coact inh – inhibitors of ERβ-SRC1 coactivator interaction, primary screen, biochemical, TR-FRET, ERβ LBD, SRC-1 peptide | Estrogen receptor beta (Homo sapiens), Q92731 | 86,000 compounds, 1.3% hits | TR-FRET ER-beta LBD / SRC1-Cy5 peptide binding; receptor agonist-loaded with 1 µM estradiol | inhibition, % at 25.6 µM;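 active = compounds whose percent inhibition of the receptor-coactivator binding signal exceeds about 50% in the single-dose screen, limit read from the data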;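 also: 0% = receptor plus peptide wells without compound and 100% = peptide-only wells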
# Target sequence (Q92731 whole entry, looked up, the tested form may be a part): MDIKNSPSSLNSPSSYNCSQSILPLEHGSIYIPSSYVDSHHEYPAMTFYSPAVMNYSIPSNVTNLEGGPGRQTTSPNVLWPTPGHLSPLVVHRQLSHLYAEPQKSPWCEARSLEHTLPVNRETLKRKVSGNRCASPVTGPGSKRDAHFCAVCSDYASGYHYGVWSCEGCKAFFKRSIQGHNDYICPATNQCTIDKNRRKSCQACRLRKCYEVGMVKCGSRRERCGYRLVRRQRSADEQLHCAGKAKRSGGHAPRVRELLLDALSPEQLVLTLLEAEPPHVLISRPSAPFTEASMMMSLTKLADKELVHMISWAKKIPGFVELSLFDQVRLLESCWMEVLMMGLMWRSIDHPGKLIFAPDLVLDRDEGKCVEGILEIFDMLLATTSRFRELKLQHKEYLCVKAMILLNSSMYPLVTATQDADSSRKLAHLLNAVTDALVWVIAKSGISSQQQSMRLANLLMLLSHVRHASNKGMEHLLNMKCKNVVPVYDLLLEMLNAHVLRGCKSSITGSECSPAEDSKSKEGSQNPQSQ
# ERa SRC1 pot – enhancers of ERα–SRC-1 coactivator binding, primary screen, biochemical, TR-FRET, ERα LBD, low estradiol; TR-FRET ERalpha-LBD/SRC-Cy5 coactivator binding, 2 h; 100 = basal binding, no effect; coactivator binding (% of control), % at 25.6 µM; 86,000 compounds, 1.3% hits; in the data active = activity above about 200%;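 also: binding measured in presence of low estradiol as agonist stimulus; 0% = peptide alone without receptor and 100% = receptor with peptide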
# Starred values were filed as active, the others as inactive; . = not tested or not shown; [ ] = dose if it differs, or a comment. Compounds with a hit are over-represented: about 2.8% of the library has one in this group of screens.
SMILES,ERa coact inh,MRP-1 activ,Smad3 FoxH1 inh,MRP resist rev,ERb coact inh,ERa SRC1 pot
COc1ccc(-c2ccc(C#N)c(SCC(=O)OCc3ccccc3)n2)cc1OC,-1.2,-0.2,14.3,-1.3,43.4,205.6*[fluorescence artefact?]
CC(C)CC(=O)Nc1ccc(OCC(=O)O)cc1,1.1,-0.3,10.3,2.9,6.2,123.2
CCOc1ccc(Br)cc1S(=O)(=O)Nc1ccc(NC(=O)c2ccccc2F)cc1,.,-1.8,.,.,.,.
CCN1C(=O)c2cccc3c(NC(=O)c4ccc5c(c4)OCCO5)ccc1c23,7.1,-2.2,-6.0,-11.9,2.0,254.6*
Cc1ccc(-c2nnc(SCC(=O)Nc3ccccc3N3CCOCC3)o2)cc1,-11.4,-0.4,4.8,7.1,-3.5,104.5
COc1ccc(C(=O)CSc2nc(N)nc(SC)c2C#N)cc1,21.1,-5.6,16.0,5.6,22.8,480.3*[fluorescence artefact?]
Cc1ccc(NC(=O)CCC(=O)N/N=C/c2cccs2)cc1C,.,7.2*,.,.,.,.
Cc1[nH]nc2c1C(c1ccc(F)cc1)C1=C(CC(C)(C)CC1=O)N2 (stereo not given),-27.9,-3.7,-1.5,2.8,-15.4,97.9
O=C(Nc1cccc(F)c1)c1ccc2c(c1)OCO2,1.1,0.6,8.3,-1.0,5.8,109.1
COc1ccc(NC(=O)N2CCN(c3cccc(C(F)(F)F)c3)CC2)cc1,14.0,-1.1,32.7,4.4,19.6,106.3
O=C(Nc1ccc(C2CCCCC2)cc1)C1CCCN(c2ncccn2)C1 (stereo not given),15.8,.,7.8,-3.1,-1.2,223.3*[fluorescence artefact?]
Cc1ccc2c(=O)cc(C(F)F)oc2c1,55.2*[fluorescence artefact?],0.1,3.6,-0.7,5.3,65.3
Cc1onc(-c2c(F)cccc2Cl)c1C(=O)OCC(=O)NCc1ccco1,51.7*,-4.0,11.1,5.0,33.2,79.0
CCC(=O)Nc1ccc2nc(C)n(CC(=O)Nc3ccccc3)c(=O)c2c1,-17.5,-1.5,7.9,4.2,-10.9,96.0
O=C(/C=C/c1ccccc1)Nc1ccc(N2CCCCC2)cc1,.,-1.2,.,.,.,.
O=C(CCCCl)NC1=NN(c2ccccc2)C(=O)C1,.,7.3*,.,.,.,.
CCOC(=O)Cn1c2ccccc2c2nc3ccccc3nc21,47.6,-3.4,18.0,-19.4,12.8,77.4
CC1(C)C(=O)Nc2ccccc2N1C(=O)COc1ccc(S(=O)(=O)N2CCOCC2)cc1Cl,85.1*[fluorescence artefact?],-1.1,-0.2,5.3,87.9*[fluorescence artefact?],23.2
Cc1nn(C(=O)c2cccs2)c(C)c1CN1C(=O)c2ccccc2C1=O,5.8,-1.5,1.6,-6.4,-12.6,127.6
O=C(/C=C/c1ccc([N+](=O)[O-])cc1)N1CCN(c2ccccc2F)CC1,.,35.2*,.,.,.,.
CCN1CCc2nc(NC(=O)C(c3ccccc3)c3ccccc3)sc2C1,-15.6,-1.5,7.7,-11.0,-12.9,114.4
CCC(C)NS(=O)(=O)c1ccc(OCC(=O)N2CCCCC2)cc1 (stereo not given),-3.4,-0.1,2.8,4.4,-3.4,107.1
COCCN(CCOC)S(=O)(=O)c1ccc(C(=O)Nc2nc(-c3ccncc3)cs2)cc1,9.3,-2.1,1.6,-3.2,2.7,211.4*
O=C(COC(=O)c1ccccc1)NCc1ccco1,76.4*[fluorescence artefact?],-0.5,9.2,10.0,60.1*,88.4
CC1CCN(S(=O)(=O)c2ccc(NC(=O)Cn3nnc(-c4ccccc4)n3)cc2)CC1,93.7*[fluorescence artefact?],-2.0,-3.0,-5.6,76.0*[fluorescence artefact?],126.3
SMILES,ERa coact inh,MRP-1 activ,Smad3 FoxH1 inh,MRP resist rev,ERb coact inh,ERa SRC1 pot
Cc1nnc2n(-c3ccc(Cl)cc3)c(=O)c3c4c(sc3n12)CN(C)CC4,-15.5,.,0.1,8.4,-3.0,107.1
CCOc1ccc(S(=O)(=O)N2CCCC2)cc1,-2.8,0.2,2.6,4.6,0.8,105.1
CN(CCOc1ccc(Cl)cc1)c1ccc(S(=O)(=O)N2CCCCC2)cn1,17.1,1.5,12.6,-6.4,14.9,235.7*[fluorescence artefact?]
CC(SC1=NCCS1)C(=O)Nc1nnc(-c2ccc(F)cc2)s1 (stereo not given),6.7,-0.8,-7.7,-4.5,-1.1,128.6
CCOC(=O)c1[nH]c2cc(OC)c(OC)cc2c1N,-3.5,8.5*,7.0,-0.4,6.4,93.7
Cc1nnc(C)n1/N=C/c1ccccn1,-29.9,-2.1,-12.1,-9.4,-19.4,106.1
Cc1ccc(C)c(N2CCN(C(=O)Cc3ccc(-n4c(=O)[nH]c5ccsc5c4=O)cc3)CC2)c1,.,9.6*,.,.,.,.
c1ccc2sc(SCc3ccc(-c4nnco4)cc3)nc2c1,1.1,-3.9,4.1,2.4,-1.9,116.4
COc1ccc(S(=O)(=O)N(Cc2ccccc2)Cc2nc3ccccc3c(=O)[nH]2)cc1,-1.6,-3.2,8.8,-4.4,-4.9,115.5
CC(=O)C1=C(O)C(=O)N(c2nnn(C)n2)C1c1cccs1 (stereo not given),-3.1,-1.4,5.6,-1.4,78.9*[fluorescence artefact?],133.6
CC(OC(=O)c1snc(C(=O)NC2CCCCC2)c1N)C(=O)NC(C)(C)C (stereo not given),1.6,6.2*,15.7,-12.9,0.1,120.1
Cc1cc(C)c(S(=O)(=O)n2ccc(-c3ccc(OCCN(C)c4ccccn4)cc3)n2)c(C)c1,.,2.6,.,.,.,.
CCc1ccc(CNc2ccc(O)cc2)cc1,26.2,-3.7,2.4,-6.7,55.5*[fluorescence artefact?],70.7
Clc1ccc(CSc2ncn[nH]2)cc1,-1.1,5.9*,-1.6,-2.5,3.4,119.9
c1ccc(Oc2cc(-n3cccn3)ncn2)cc1,-8.4,0.7,-3.7,12.2,-8.9,114.0
COc1ccc(N2CCN(Cc3cc(=O)oc4cc(-c5ccccc5)c(O)cc34)CC2)cc1,64.1*[fluorescence artefact?],-2.9,3.4,-6.5,43.3,70.0
Cc1ccc(NC(=O)c2sc3nc4c(c(-c5ccco5)c3c2N)CCC4)cc1,59.1*,0.5,-0.3,-6.2,42.5,72.3
COc1ccc(/C=N/Nc2cc(C)nc(-n3nc(C)cc3C)n2)cc1,.,9.1*,.,.,.,.
COc1ccc2c(c1)c(=O)oc1cc(OCC(=O)NC3CC3)ccc12,43.8,-2.5,10.2,0.5,48.1,195.9
Cc1ccc2nc(-c3ccc(NC(=O)c4ccc(N)cc4)c(S(=O)(=O)O)c3)sc2c1,.,.,14.7,.,.,.
O=C(Nc1nc(-c2cccs2)cs1)c1ccc(S(=O)(=O)N2CCCC2)cc1,12.6,-3.0,9.5,2.7,51.2*[fluorescence artefact?],190.3
COc1cc(/C=C/C(=O)CC(=O)/C=C/c2ccc(O)c(OC)c2)ccc1O,37.5,-3.3,-17.2,-0.9,59.5*[fluorescence artefact?],33.4
CN(C)S(=O)(=O)c1ccc(C(=O)Nc2nc(-c3cccs3)cs2)cc1,-1.8,-0.8,9.1,7.7,11.3,177.3
N#Cc1cc2c(nc1SCc1ccccc1)CCC2,55.3*[fluorescence artefact?],2.3,52.5*[fluorescence artefact?],4.3,59.4*[fluorescence artefact?],283.4*[fluorescence artefact?]
O=[N+]([O-])c1ccc2ncccc2c1CCc1c([N+](=O)[O-])ccc2ncccc12,.,.,8.2,.,.,.

# Compound activity deposited in PubChem by several laboratories.
